Data published in PubChem BioAssay (NCATS).
Records with an inconclusive call do not appear. Where a call stands in place of a potency, no number is given. Unmarked numbers belong to inactive results. Active and inactive are the calls of the source. Calls come from the whole dose curve; as a rule, active = well fitted inhibition curve with a large enough effect; inconclusive = small, poorly fitted or top-dose-only effect; inactive = flat fitted curve, though single readings scatter.

Biological target: Phospholipid hydroperoxide glutathione peroxidase GPX4 (Homo sapiens) (UniProt P36969)
Experiment: Primary qHTS Assay for Inhibitors of Recombinant Selenoprotein Glutathione Peroxidase 4 (GPX4) (AID 1845192); note: nearly all actives have a fitted effect of over 65% in size
Conditions: recombinant GPX4, GR-coupled NADPH fluorescence, 15 min; series mostly up to 50 µM; activity change, negative = inhibition: at the top concentration
Source text: Assay Provider: Elias S.J. Arner MD PhD.
Department of Medical Biochemistry and Biophysics
Karolinska Institutet, Solna, Stockholm, Sweden
Selenoprotein glutathione peroxidases (GPX), like the ubiquitously expressed GPX1 and the ferroptosis modulator GPX4, enact their antioxidant activities by reducing hydroperoxides using glutathione. […] GPX1 and GPX4 inhibitors have thus shown promise as anti-cancer agents. Existing inhibitors are often promiscuous, or modulate GPX activity only indirectly, so novel direct inhibitors identified through screening against GPX1 and GPX4 could be valuable. Here, we developed optimized glutathione reductase (GR)-coupled GPX assays for the biochemical high-throughput screen (HTS) of almost 12,000 compounds with known mechanisms of action. Initial hits were triaged using a GR counter-screen, assessed for isoform specificity using a separate GPX2 assay, and were assessed for general selenocysteine-targeting activity using a thioredoxin reductase (TXNRD1) assay. With this suite of assays, we identified novel GPX1/GPX2- and GPX4-specific inhibitors and can here present a validated pipeline for future discovery research for selenoprotein-targeting agents.
SEQUENCE No. (e.g., 1, 2, 3, etc.); […] (e.g., Cells, Incubation, Reagent, etc.); VALUE; DESCRIPTION.
1; Reagent 1; 3 uL; 333.33 nM GPx4 enzyme or no enzyme control in 1536-well, black, solid Greiner assay plate.
2; Compound; 25 nL; Kalypsis pin tool (Wako USA) equipped with a 1536-well pin head.
3; Incubation; 30 min; room temperature.
4; Reagent 2; 1 uL; 500 nM GR, 5 mM GSH, 2.5 mM NADPH solution
5; Reagent 3; 1 uL; 2.5 mM CHP in 50% EtOH.
6; Detection; Fluorescence; ViewLux microplate reader, excitation 340 nm and emission 450 nm.
7; Incubation; 15 min; room temperature.
8; Detection; Fluorescence; ViewLux microplate reader, excitation 340 nm and emission 450 nm.
NOTES (numbers refer to Sequence numbers above)
1. 3 µL of 333.33 nM GPX4 and 0.016% BSA in assay buffer (50 mM Tris-HCl, 2 mM EDTA (pH 7.5), 150 mM NaCl) was added to columns 3-48 of 1536-well plates using a BioRAPTR Flying Reagent Dispenser (Let's Go Robotics (LGR), Carlsbad, CA). A no-enzyme control (0.01% BSA in TES assay buffer) was added to columns 1-2.
2. 25 nL, library and DMSO controls were added to each well with a pin tool (Kalypsys).
3. The assay plates were incubated for 30 minutes at room temperature.
4. 1 µL of master mix (500 nM glutathione reductase (GR), 5 mM reduced glutathione (GSH), 2.5 mM NADPH in assay buffer) was added.
5. 1 µL of cumene hydroperoxide (CHP) ([2.5 mM] in 50% EtOH) was then added within 5 minutes to initiate the reaction. Final concentrations were: 200 nM GPX4, 1 mM GSH, 0.5 mM CHP, 0.5 mM NADPH, 100 nM GR, 0.01% BSA.
6. Initial fluorescence readout (t=0) at 340/450 nm was measured using a ViewLux multimodal detector (PerkinElmer, Waltham, MA).
8. Endpoint fluorescence readout (t=15) at 340/450 nm was measured 15 min after room temperature incubation.
Potency is the fitted concentration of half-maximal effect.

Phospholipid hydroperoxide glutathione peroxidase GPX4 (Homo sapiens), sequence (P36969 whole entry, looked up): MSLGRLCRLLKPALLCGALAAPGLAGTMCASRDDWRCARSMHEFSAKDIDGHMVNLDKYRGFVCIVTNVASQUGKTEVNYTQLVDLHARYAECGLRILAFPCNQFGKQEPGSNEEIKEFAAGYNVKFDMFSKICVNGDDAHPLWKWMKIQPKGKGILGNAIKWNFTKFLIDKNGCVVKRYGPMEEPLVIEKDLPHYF

| SMILES | outcome | Potency | activity change, negative = inhibition |
| --- | --- | --- | --- |
| CC1(C)S[C@@H]2[C@H](NC(=O)C(c3ccccc3)S(=O)(=O)O)C(=O)N2[C@H]1C(=O)O (stereo not given in full) | inactive | – | – |
| Nc1ccc2cc3ccc(N)cc3nc2c1 | inactive | – | – |
| CC1CCCCN1CCCOC(=O)c1ccc(OC2CCCCC2)cc1 (stereo not given) | inactive | – | – |
| O=C(CCCCCCCCC#CI)Oc1ccccc1 | inactive | – | – |
| CCCCCCOC(=O)NC(=N)c1ccc(NCc2nc3cc(C(=O)N(CCC(=O)OCC)c4ccccn4)ccc3n2C)cc1 | – | inactive | – |
| O=C1NC(c2ccccc2)(c2ccccc2)C(=O)N1COP(=O)(O)O | inactive | – | – |
| CN1CC(=O)N2[C@H](c3ccc4c(c3)OCO4)c3[nH]c4ccccc4c3C[C@@H]2C1=O | – | inactive | – |
| CC1(C)O[C@@H]2C[C@H]3[C@@H]4CCC5=CC(=O)C=C[C@]5(C)[C@@]4(F)[C@@H](O)C[C@]3(C)[C@]2(C(=O)CO)O1 | – | inactive | – |
| Cc1ccc(C(=O)Oc2ccc(C(O)CNC(C)(C)C)cc2OC(=O)c2ccc(C)cc2)cc1 (stereo not given) | inactive | – | – |
| CC(C)(C)c1nnc(NS(=O)(=O)c2ccccc2)s1 | inactive | – | – |
| CCC1=C[C@@H]2CN(C1)Cc1c([nH]c3ccccc13)[C@@](C(=O)OC)(c1cc3c(cc1OC)N(C)[C@H]1[C@@](O)(C(=O)OC)[C@H](OC(C)=O)[C@]4(CC)C=CCN5CC[C@]31[C@@H]54)C2 | – | inactive | – |
| NCC[C@H](O)C(=O)N[C@@H]1C[C@H](N)[C@@H](O[C@H]2O[C@H](CN)[C@@H](O)[C@H](O)[C@@H]2O)[C@H](O)[C@@H]1O[C@H]1O[C@H](CO)[C@@H](O)[C@H](N)[C@@H]1O | – | – | -16.2% [at 0.409 µM] |
| O=c1[nH]c(=O)n([C@H]2O[C@H](CO)[C@@H](O)[C@@H]2O)cc1/C=C\Br | inactive | – | – |
| C[C@H](CN1CCCC1)C(=O)c1ccc(C(F)(F)F)cc1 | – | – | -3.13% |
| COc1cc(NS(=O)(=O)c2ccc(N)cc2)nc(C)n1 | inactive | – | – |
| N=C(N)c1ccc(OCCCOc2ccc(C(=N)N)cc2)cc1 | – | – | 1.27% |
| CCOC(=O)OCC/C(SC(=O)OCC)=C(\C)N(C=O)Cc1cnc(C)nc1N | – | – | -13% |
| Cc1cc(O)c2c(O)c3c(O)cccc3cc2c1 | – | – | -18.3% |
| CC(=O)[C@@]1(O)CC[C@H]2[C@@H]3C[C@H](C)C4=CC(=O)CC[C@]4(C)[C@H]3CC[C@@]21C | inactive | – | – |
| CC(C)Cc1ccc(C(C)C(=O)OCc2ccccn2)cc1 (stereo not given) | inactive | – | – |

| SMILES | outcome | Potency | activity change, negative = inhibition |
| --- | --- | --- | --- |
| C[N+](C)(CCOc1ccccc1)Cc1cccs1 | inactive | – | – |
| COC(=O)/C=C\C(=O)OC | – | – | -14.9% |
| O=C(O)C(=O)Nc1cccc(-c2nn[nH]n2)c1 | – | inactive | – |
| C1N2CN3CN1CN(C2)C3 | inactive | – | – |
| C[C@H]1NCc2cc(-c3ccc4c(=O)c(C(=O)O)cn(C5CC5)c4c3OC(F)F)ccc21 | – | – | -7.55% [at 27.8 µM] |
| CC1c2ccccc2CN1NC(=O)c1ccc(Cl)c(S(N)(=O)=O)c1 (stereo not given) | – | – | -14.9% |
| CCN1CCN(C(=O)N[C@@H](C(=O)N[C@@H]2C(=O)N3[C@@H]2SC(C)(C)[C@H]3C(=O)O)c2ccccc2)C(=O)C1=O | inactive | – | – |
| CCCCC(CC)CNC(=O)CC(C)OC(=O)CCC(=O)O (stereo not given) | – | – | -9.92% |
| C/C(=C1\CCOC(=O)S1)N(C=O)Cc1cnc(C)nc1N | inactive | – | – |
| CNC(=O)c1c(I)c(NC(C)=O)c(I)c(C(=O)O)c1I | – | – | -12.9% |
| CCC[C@H](N[C@@H](C)C(=O)N1[C@H](C(=O)O)C[C@@H]2CCCC[C@@H]21)C(=O)OCC | – | – | -10.2% |
| C[N+]1(CC2COC(c3ccccc3)(c3ccccc3)O2)CCCCC1 (stereo not given) | inactive [at 27.8 µM] | – | – |
| CC(=O)N(c1onc(C)c1C)S(=O)(=O)c1ccc(N)cc1 | – | – | -4.35% |
| CCCCCOc1ccc(C2SC(=O)NC2=O)cc1OCC (stereo not given) | – | 22.4 µM (active) | – |
| CN(C(=O)C(Cl)Cl)c1ccc(OC(=O)c2ccco2)cc1 | inactive | – | – |
| COC(=O)C1=C(C)NC(C)=C(C(=O)OCCc2ccc(N3CCN(C(c4ccccc4)c4ccccc4)CC3)cc2)C1c1cccc([N+](=O)[O-])c1 (stereo not given) | inactive | – | – |
| COc1ccc2c(c1)c(CC(=O)OC/C=C(\C)CC/C=C(\C)CCC=C(C)C)c(C)n2C(=O)c1ccc(Cl)cc1 | – | – | -8.12% |
| N#CSCC(=O)O | – | – | 0.456% |
| C/C(=N\O)[C@@H](C)NCC(C)(C)CN[C@H](C)/C(C)=N/O | inactive | – | – |
| O=C(OCC(COC(=O)c1cccnc1)(COC(=O)c1cccnc1)COC(=O)c1cccnc1)c1cccnc1 | – | – | 2.88% |
